From PubChem BioAssay
Most compounds without a hit are left out; they make up all but 1.6% or so of the library.
FUS yeast rescue = qHTS for Suppressors of FUS Proteinopathy: Primary screen using FUS-linked yeast assay; S. cerevisiae FUS-expressing, growth rescue, OD600, 24 h; Potency, µM (titrated, usually from 76.6 µM), usual class: activators; 390,000 tested, 0.24% active;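 further: plate controls were DMSO vehicle for no effect and reference control for full effect; nearly all actives have a fitted effect of over 55% in size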
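Galactose (2%) drives FUS expression in yeast precultured in raffinose; seeding density OD 0.005. Test compounds incubated 24hr at 30C and 99% humidity before absorbance at 600 nm was measured.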
12-LOX inh = Primary qHTS assay for inhibitors of human arachidonate 12S-lipoxygenase (ALOX12): Round 2; purified 12hLO, xylenol orange hydroperoxide absorbance; Potency, µM (series often up to 108 µM), inactives show at the top dose activity change, negative = inhibition, most hits filed as inhibitors; Polyunsaturated fatty acid lipoxygenase ALOX12 (Homo sapiens), P18054; 580,000 tested, 1.1% active; further: on the % scale 0 is the no-effect control and ±100 the full control effect
Target sequence (P18054 whole entry, looked up): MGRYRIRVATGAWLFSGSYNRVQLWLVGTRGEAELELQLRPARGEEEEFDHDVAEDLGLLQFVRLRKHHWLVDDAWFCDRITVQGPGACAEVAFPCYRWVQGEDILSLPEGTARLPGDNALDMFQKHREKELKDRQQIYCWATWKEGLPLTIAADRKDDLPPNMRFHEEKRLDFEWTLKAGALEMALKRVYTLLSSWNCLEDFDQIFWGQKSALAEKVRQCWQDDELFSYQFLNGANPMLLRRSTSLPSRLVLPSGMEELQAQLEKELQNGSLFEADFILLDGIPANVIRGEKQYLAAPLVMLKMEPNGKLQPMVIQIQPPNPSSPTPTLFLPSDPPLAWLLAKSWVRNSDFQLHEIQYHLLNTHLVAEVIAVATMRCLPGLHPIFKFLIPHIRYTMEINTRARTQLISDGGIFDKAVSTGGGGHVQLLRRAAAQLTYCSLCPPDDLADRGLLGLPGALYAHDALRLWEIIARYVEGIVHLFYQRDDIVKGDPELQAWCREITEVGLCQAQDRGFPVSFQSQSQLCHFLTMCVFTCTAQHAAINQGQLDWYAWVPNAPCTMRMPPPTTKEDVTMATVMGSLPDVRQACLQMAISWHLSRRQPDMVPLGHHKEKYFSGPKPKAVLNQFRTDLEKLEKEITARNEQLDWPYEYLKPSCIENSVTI
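Hydroperoxide product was detected by ferrous iron/xylenol orange as the 573 to 405 nm absorbance ratio. Arachidonic acid at 40 uM (final) was turned over for 30 min at room temperature by 150 nM human 12hLO, pH 7.0 Hepes buffer, after 15 min compound preincubation.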
Mito fusion yeast = qHTS Assay for Small Molecule Inhibitors of Mitochondrial Division or Activators of Mitochondrial Fusion; 320,000 tested, 0.23% active; S. cerevisiae fusion-defective mutant growth rescue, CellTiterGlo 48 h; Potency, µM (doses to about 46.1 µM), inactives show top-dose growth rescue (activation), hits mostly activators; further: % of control where 0% means no effect; nearly all actives have a fitted effect of over 45% in size
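Luminescent cell viability in 1536-well qHTS format served as the measure of rescued growth in ts fusion-mutant S. cerevisiae cultured on non-fermentable YPEG for 48 hours at 37C.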
gsp antagonist = qHTS for Antagonists of gsp, the Etiologic Mutation Responsible for Fibrous Dysplasia/McCune-Albright Syndrome: qHTS | 340,000 tested, 0.4% active | gsp-mutant cells, cAMP HTRF, 30 min | AID 624288, 2012 | Potency, µM (doses to about 76.9 µM), inactives show top-dose activity change, negative = inhibition, usual class: inhibitors; calls by dose curve; cell line not stated here;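 further: intracellular cAMP measured with PDE inhibitor Ro 20-1724 present during compound exposure; on the % scale 0 is the no-effect control and ±100 the full control effect; nearly all actives have a fitted effect of over 65% in size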
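HTRF cAMP read-out (cAMP-d2 plus anti-cAMP antibody-K in lysis buffer, 30 min RT). Before lysis, cells are exposed to compounds with […] for 30 min at 37C in DPBS containing Ca/Mg, BSA and Tween 20.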
gsp agonist = qHTS for Agonist of gsp, the Etiologic Mutation Responsible for Fibrous Dysplasia/McCune-Albright Syndrome: qHTS. gsp mutant cells, cAMP HTRF, 30 min. Potency, µM (highest dose often 76.9 µM), for the others: at the top dose activation (cAMP increase), most hits filed as activators. 340,000 tested, 0.13% active; active means well fitted activation curve with a large enough effect; inconclusive means small, poorly fitted or top-dose-only effect, or another doubt; inactive means no such curve, though single readings can be large or run the other way; cell line not stated here;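 further: phosphodiesterase inhibitor Ro 20-1724 added with compounds to block cAMP breakdown; nearly all actives have a fitted effect of over 60% in size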
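Cells stably selected in G418 were plated at 2000/well, grown 16-24 hr, then given compounds in DMSO with the PDE inhibitor […] (300 uM solution added) for 30 min at 37C; cAMP was read by HTRF.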
The depositor's hits bear a star; i = inactive; ? = inconclusive; . = not tested or not shown; ! = repeats disagree; [ ] = another dose, or the depositor's remark. Unless noted, the call rests on the fitted dose curve; in most records, active means well fitted curve in the direction sought with a large enough effect; inconclusive means small, poorly fitted or top-dose-only effect, or another doubt; inactive means no such curve, though single readings can be large; an effect the other way counts as inactive or inconclusive. Potency means the concentration at half of the fitted maximal effect.

SMILES	FUS yeast rescue	12-LOX inh	Mito fusion yeast	gsp antagonist	gsp agonist
Cc1ccc(/C=C/c2nc3ccccc3c(=O)n2-c2ccccc2)s1	.	-23%	.	.	.
CCCC1COC(Cn2cncn2)(c2ccc(Cl)cc2Cl)O1 (stereo not drawn)	i	-1%	?	?	-19%
Cc1cccc(N2C(=O)/C(=C/c3ccc(CN(CCC#N)S(C)(=O)=O)o3)C(=O)NC2=S)c1	i	13µM*	1%	-23%	7%
Cc1cnc(C(=O)N2[C@H]3CC[C@@H]2c2cnc(-c4ccc(F)cc4)nc2C3)cn1	.	28%	.	.	.
O=C(CNC(=O)c1cccc(Cl)c1)Nc1ccc(Br)cc1C(=O)c1ccccc1	.	?	?	40µM*	10%
Cc1ccc(/C=C2\C(=O)NC(=O)N(Cc3ccccc3Cl)C2=O)o1	i	32µM*	0%	7%	-1%
CN1C(=O)/C(=C/c2ccc(Cl)s2)C(=O)NC1=S	i	4.5µM*	0%	-11%	2%
O=C(NCc1ccccc1)[C@H]1CN2CCC1C[C@@H]2Cn1cc(CSc2ccccc2)nn1 (stereo partly drawn)	.	4%	.	.	.
CCN1C(=O)/C(=C\c2ccc([N+](=O)[O-])s2)C(=O)NC1=S	.	.	2%	.	.
Cc1nn(C)c(C)c1/C=C1/CC2C3CC=C4CC(O)CCC4(C)C3CCC2(C)C1=O (stereo not drawn)	i	-14%	16µM*	5%	6%
COc1ccc([C@@H]2CN(C(=O)Cc3nonc3C)[C@@H]3C4CCN(CC4)[C@@H]32)cc1	.	2%	.	.	.
O=C(Cn1cc(C=C2C(=O)NC(=O)NC2=O)c2ccccc21)NCC1CCCO1 (stereo not drawn)	i	13µM*	1%	1%	-10%[15.4 µM]
Cc1ccccc1[N+](=O)[O-]	i	-14%	-14%	7%	.
COCC(=O)N1[C@H]2CC[C@@H]1c1cnc(-c3ccccc3)nc1C2	.	47%	.	.	.
CC1(O)CCC2C3CCC4=CC(=O)CCC4=C3C=CC21C (stereo not drawn)	i	-11%	.	-30%	-2%
O=c1c2ccccc2[se]n1-c1ccccc1	i	?	0.46µM*	0%	.
CCN(CC)C(=O)c1ccc(NC(=O)Cn2nc(-c3ccccc3)c3ccccc3c2=O)cc1	.	-13%	.	.	.
Cc1c(C(c2ccc(F)cc2)c2c(O)c3ccccc3oc2=O)c(=O)n(-c2ccccc2)n1C (stereo not drawn)	?	?	5%	-31%	3%[15.4 µM]
COc1ccc2c(c[n+](C)c3c4cc5c(cc4ccc23)OCO5)c1OC	.	9.7µM*!	5.8µM*	.	.
NC(N)=NC(=O)c1nc(Cl)c(N)nc1N	i	?	16µM*!	6%	.
COCc1nc(C2CC(N)C2)cc(N2CCCN3CCC[C@H]3C2)n1 (stereo partly drawn)	.	-17%	.	.	.
CCC(C)(C)n1nnnc1C(c1cccs1)N1CC=C(c2ccc(F)cc2)CC1 (stereo not drawn)	i	-3%	10µM*	4%	-9%
COC(=O)C1C2c3ccccc3OC1(C)N=c1s/c(=C/c3cnn(C)c3)c(=O)n12 (stereo not drawn)	i	-4%	13µM*	-13%	17%
COc1cc2c(ccc3c4cc(OC)c(OC)cc4c[n+](C)c23)cc1O	.	-5%	.	-14%	-5%
CCOC(=O)[C@]12Cc3cc(C)ccc3[C@H]1N(C1CCCCC1)C(=O)c1ccccc12	i	50µM*	.	.	.
SMILES	FUS yeast rescue	12-LOX inh	Mito fusion yeast	gsp antagonist	gsp agonist
O=C1C(=O)c2ccccc2-c2ccccc21	i	-22%	-36%	18µM*	.
C[C@]12CC[C@@H]3c4ccc(O)c(O)c4CC[C@H]3[C@@H]1CC[C@@H]2O	i	5µM*	4%	-6%	.
CCC1CCC(=O)O1 (stereo not drawn)	.	-3%[176 µM]	.	.	.
Cc1cc(O)c2c(c1)C(=O)c1cc(O)cc(O)c1C2=O	i	?	2.6µM*	-8%	.
C=C(C)C(Cc1c(OC)ccc(C(=O)/C=C/c2ccc(O)cc2)c1O)OO (stereo not drawn)	i	20µM*	.	25µM*	.
Cc1cc2c(cc(C(=O)N3CCC(C(=O)NC4CCCC4)CC3)n2Cc2c(F)cccc2Cl)o1	i	-25%	14%	35µM*	-46%
c1ccc(Nc2ccc(Nc3ccccc3)cc2)cc1	i	14µM*	?	2%	.
CC(C)c1ccc(C(c2c(O)c3ccccc3oc2=O)c2c(O)c3ccccc3oc2=O)cc1	i	7.1µM*	.	.	-5%
CC(=O)O[C@H]1C[C@H](O[C@H]2[C@@H](O)C[C@H](O[C@@H]3[C@@H](O)C[C@H](O[C@H]4CC[C@@]5(C)[C@H](CC[C@@H]6[C@H]5C[C@@H](O)[C@]5(C)[C@@H](C7=CC(=O)OC7)CC[C@]65O)C4)O[C@@H]3C)O[C@@H]2C)O[C@H](C)[C@H]1O[C@@H]1O[C@H](CO)[C@@H](O)[C@H](O)[C@@H]1O	.	13%	.	.	.
O=C1CC(=O)N(Cc2ccccc2)C(=S)N1	?	25µM*	-8%	4%	-34%
CN(C)c1ccc(CCN2CCOCC2)cc1	i	2%	-1%	0%	.
CC(C)(C)c1ccc(-c2cn(C[C@H]3CC4CCN3C[C@@H]4C(=O)N3CCOCC3)nn2)cc1 (stereo partly drawn)	.	25%	.	.	.
Cc1nc(-c2cccs2)cc([C@H]2CN3CC[C@H]2C[C@@H]3CNC(=O)C2CC2)n1	.	4%[176 µM]	.	.	.
CCOC(=O)[C@]12Cc3cc(Cl)ccc3[C@H]1N(C1CCCCC1)C(=O)c1cc(OC)ccc12	?	45µM*	.	.	.
Cc1nc(-c2ccccc2Br)cc([C@H]2CN3CC[C@H]2C[C@@H]3CNC(=O)CSCC(=O)O)n1	.	-4%	.	.	.
CCN1CCCCC12Cc1ccccc1CN(C(=O)Cc1ccccc1)C2 (stereo not drawn)	.	6.3µM*	.	.	.
ClC1=C(Cl)[C@]2(Cl)[C@@H]3[C@@H](Cl)[C@H]4O[C@H]4[C@@H]3C1(Cl)C2(Cl)Cl	.	1%	.	.	.
COc1ccc(N2C(=O)/C(=C/c3ccc(C)o3)C(=O)NC2=S)cc1	i	13µM*	3%	-11%	?
O=c1ccc(-c2ccccc2)c2n1C[C@H]1C[C@@H]2CN(S(=O)(=O)c2cccs2)C1	.	-5%[176 µM]	.	.	.
Cc1ccc(N2C(=O)/C(=C/c3ccc(CN(CCC#N)S(C)(=O)=O)o3)C(=O)NC2=S)cc1C	.	.	0%	.	.
CN1CCCC12Cc1ccccc1CN(C(=O)Cc1cccc(Cl)c1)C2 (stereo not drawn)	.	8%[6.33 µM]	.	.	.
